Source: the supplement of paper PMC11417369
± gives the standard deviation of the averaged measurements. Whole data set: some 25,000 sequences, median “ln(normalized median fluorescence intensity)” near 8.9, cut for the highest 2% near 10. The full list was thinned out, with the highest values kept by preference.

tested on: PfAP2-LT AP2 domain (GST-tagged); test: gcPBM binding intensity (ln(normalized median fluorescence intensity)); higher = stronger DNA binding
Method in brief: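 For binding intensity, the highest Masliner-normalised natural-log median intensity across replicate spots of either probe orientation was taken. Protein bound to the array was stained with Alexa488 anti-GST antibody and scanned at 488 nm. The protein, GST-tagged P. falciparum DNA-binding domains from E. coli at about 25 μg on average, had been applied for 1 h to an Agilent 4 × 180k array of primer-extended double-stranded 36-bp intergenic genomic probes and negative controls.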

Point of comparison: “TATAAAATACTGTATCGATGGGGGAGGGCGCAGGGG [TGCATGCA_negctrl_site250]”, “gcPBM binding intensity (ln)” value 10.4 ± 0.16. Against it:
- TTTTTTTTGGAATTCACACAAATATAACATGGGTAT [CACACA_site5185] — lower, 8.7 ± 0.38
- AACCTATCTATAGGAACAATATATATATATATAATT [CACACA_negctrl_site1707] — lower, 8.98 ± 0.33
- TTTTGAAAGTTTTTGTGTCCACATATATTTATATAT [XGTACX_site6563] — lower, 8.94 ± 0.44
- ACATATATATAATATATATTTTTCGTGTGGTGTCAC [CACACA_negctrl_site543] — lower, 8.84 ± 0.42
- TTTATTCTTGAGTATTGTACATATGTGTTTGTATAT [XGTACX_site5706] — lower, 8.93 ± 0.45
- ATTTTCTATATCTTTCAACACACAAATTTTTTTTTC [CACACA_site7918] — lower, 8.85 ± 0.45
- TGTTTATTACTCAGGTGTACTCAATTTTTTTTTTTT [XGTACX_site3470] — lower, 8.72 ± 0.47
- TATACATATATATATATATATAGATATATTCACGTG [XGTACX_negctrl_site265] — lower, 9.31 ± 0.21
- ATTTAAATAATATGTACACACATTTAAAAAATTATA [CACACA_site2816] — lower, 8.76 ± 0.44
- AGCTCGGAAAAATTAGCATGCAAAAAAAAAAAAAAA [TGCATGCA_site658] — lower, 8.59 ± 0.58
- TACAATCTTTCATTATGTACTTAACATTTTTTCTGT [XGTACX_site8752] — lower, 8.85 ± 0.52
- ATATTTATGGAATATACACACATGTATAATTACATA [CACACA_site7045] — lower, 8.83 ± 0.4
- TATATATATATATATACACACACACCCATATATATA [CACACA_site8812] — lower, 9.85 ± 0.18
- CATACACCCCAACACACACACACACCCATATATAAT [CACACA_site8097] — within error, 10.3 ± 0.37
- ACCCATATAATATATACACACATATATATATATATA [CACACA_site4731] — lower, 9.855 ± 0.035
- AATAAATATATATACACACCCATATATATATATATA [CACACA_site2595] — lower, 9.73 ± 0.014
- TATATATATATATACACACACACACCCATATATATA [CACACA_site2538] — within error, 10.2 ± 0.3
- CTTATATATACATATACACACACACCCATATATATA [CACACA_site8705] — lower, 9.59 ± 0.13
- ACTATATTTCTATAATGTACAAAAATAAATCATATG [XGTACX_site3337] — lower, 8.64 ± 0.39
- TTTGCCCAAAAAGGTACACACCACAATGTACATAAA [CACACA_site4599] — lower, 8.85 ± 0.49
- ATAAAGCCATACAATACACACATTTTACATGGCTGT [CACACA_site5756] — lower, 9.26 ± 0.42
- CAAACATTTTAATGTACACACACCCACAGACAAACA [CACACA_site5522] — lower, 9.57 ± 0.13
- AAATTTGGCAAACACACACACACACCCACAGAGACA [CACACA_site4490] — within error, 10.2 ± 0.13
- GGCAAATTTATTATACCCACATACATACATACATAC [XGTACX_negctrl_site186] — lower, 9.01 ± 0.32
- AACTTTGGCAAACACACACACACACCCACACCCACA [CACACA_site588] — within error, 10.1 ± 0.42
- AAATTTGGCAAACACACACACACACCCACACCCACA [CACACA_site8095] — the same, 10.4 ± 0.19
- AGACAGCGCACAAACACACAAACACCCACCCACATA [CACACA_site451] — within error, 10.1 ± 0.16
- TACATAAATTAAAACACACACACACCCAAAAAAAAA [CACACA_site2261] — lower, 9.9 ± 0.22
- TTTTTTCTTTTATGTGAAATGTAATATTGTTATATA [GTGCAC_negctrl_site715] — lower, 8.51 ± 0.52
- TATATACGCATTTTTATACACACTTGTTTTATAAAA [CACACA_site727] — lower, 8.79 ± 0.35
- GGATATATTATATGTACACACACATATAAGGGATTA [CACACA_site7884] — lower, 9.34 ± 0.31
- TTACAAAAAAATAATTGTACATACAATTTCTGTTAT [XGTACX_site877] — lower, 8.71 ± 0.45
- ATATTTTTATTTAAACGTACATACACGTTGAAAAGA [XGTACX_site4567] — lower, 8.43 ± 0.4
- TGTAATAAATAGTACACACACACATATTTATATATC [CACACA_site6770] — lower, 9.72 ± 0.23
- TCTTTATCTTCTTATACACACATTTATTAAAAAAAA [CACACA_site445] — lower, 8.55 ± 0.4
- ATAAAACCAACATAGAGTACAGATCGACTATGTTTC [XGTACX_site4329] — lower, 9.05 ± 0.47
- GTTATAGAAGCATTCACACACACACCCACATACACA [CACACA_site1465] — lower, 10.1 ± 0.11
- AATAATAGAAGCACCCACCCACCACCACCCACACAT [CACACA_negctrl_site1033] — within error, 10.46 ± 0.028
- TATAATAATCCACAAGCACACACACCCACATATATA [CACACA_site8343] — lower, 9.91 ± 0.32
- TGTAAGTTGATATAATGTACATGTTTGATTTTTTTT [XGTACX_site7687] — lower, 8.71 ± 0.47
- ATATATGGGGCGCAGGAAAAGAGTTTTGGAAATAAA [CACACA_negctrl_site1265] — lower, 8.98 ± 0.55
- AGTATATAAAATACTGTATCGATGGGGGAGGGCGCA [CACACA_negctrl_site1612] — within error, 10 ± 0.44
- CTTTTTTGTTAAAGTGTGCGCAATAGTTATAGACTT [GTGCAC_site9670] — lower, 8.87 ± 0.38
- ATAATCCACAAGCACACACACACACCCATATATATA [CACACA_site1268] — within error, 10.1 ± 0.35
- AGATATAAGAAAAGCACACACACACCCAAAAAAAAA [CACACA_site2826] — within error, 10.2 ± 0.18
- TAATAATACCCAAGCACACACACACCCATATATATA [CACACA_site4831] — within error, 10.1 ± 0.33
- TTAATATAAGCAAATACACACACACCGATATATATA [CACACA_site9269] — lower, 9.8 ± 0.26
- TAATAATCCACAAGCACACACACACCCATATATATA [CACACA_site1267] — lower, 9.96 ± 0.13
- TGATAATAAGCATACACACACACACTAAAAAAAAAA [CACACA_site6478] — within error, 9.94 ± 0.38
- TGATAATAAGCATACACACACACACTAGAAAAAAAA [CACACA_site4558] — within error, 10.1 ± 0.38
- TATAATCCATAAGAAGCACACACATATATATATATT [CACACA_site8394] — lower, 9.41 ± 0.3
- ATAATACCCAAGCACACACACACACCGATATATATA [CACACA_site8344] — the same, 10.4 ± 0.2
- AGAGATATAAGAAAAGCACACACACCCAAAAAAAAA [CACACA_site8917] — within error, 9.96 ± 0.29
- ATATAAGAAAAGCACACACACACAAAAAAAAAAAAA [CACACA_site2827] — within error, 10.1 ± 0.42
- AGATATAAGAAAAGCACACACACACTAGAAAAAAAA [CACACA_site5559] — within error, 9.92 ± 0.33
- ATTTTAACTCCCCTTAATCTATTGTATATATATATA [CACACA_negctrl_site208] — lower, 8.88 ± 0.29
- TACTCAAAAATTAATTAGCATAATATATATAAAAAT [GTGCAC_negctrl_site613] — lower, 8.49 ± 0.45
- TTTGCCATAAAACACACACACATGTAAACCCCCTTT [CACACA_site1646] — lower, 9.76 ± 0.2
- ATATATTAATATGTGTGTACTTAACCATTCATATGT [XGTACX_site7395] — lower, 9.1 ± 0.4
- TCTTGTATACGGCATGCATGTTAGCACATACGGACA [TGCATGCA_site146] — lower, 8.9 ± 0.32
- ATATATTTAAATAAAAGTACGTAAAGGTATATTTAA [XGTACX_site8088] — lower, 8.88 ± 0.44
- ACATTCAATAAACGTCGTACACTTTCCTTTTTATGA [XGTACX_site3274] — lower, 8.86 ± 0.52
- TAATAATAGTCTAATACATGCATCGATAACGGAACT [TGCATGCA_site98] — lower, 8.82 ± 0.32
- AATAAGTATACACATACACACACACCCAAAAAAAAA [CACACA_site8034] — within error, 10 ± 0.39
- TGATAATAAGCATACACACACACACCCAAAAAAAAA [CACACA_site721] — within error, 10.2 ± 0.25
- GGTGATAATAAGCATACACACACACCCAAAAAAAAA [CACACA_site8137] — lower, 9.59 ± 0.35
- AACATAAGTAAGAATACATGCGGAAATTATATAGAA [TGCATGCA_site112] — lower, 9.03 ± 0.38
- GGTAAGTACGACTTGACACACATACCCATATATATA [CACACA_site4837] — lower, 9.2 ± 0.55
- ATAATTATATTTAGTGGTACTACTTTTGATAATTAG [XGTACX_site6562] — lower, 8.63 ± 0.42
- AACACATACAGACACACACACAAAAAAAAAAAAAAA [CACACA_site6322] — within error, 9.58 ± 0.78
- AAAAAAAACAGACACACACACATACACATACATACA [CACACA_site2857] — within error, 10.2 ± 0.19
- TAAACAGACATATAAACACACATACATACATACATA [CACACA_site7215] — lower, 9.41 ± 0.32
- AAAAAAAAAAAAAACACACACATACAGACAAAAATG [CACACA_site83] — lower, 9.7 ± 0.45
- CACAAACAGACAAACACACACACACGGACATACATA [CACACA_site6350] — lower, 10.1 ± 0.11
- AAAAAAAAAAAACATACACACATACATACAGATATA [CACACA_site4681] — lower, 9.32 ± 0.36
- AAAAAAAACAGACACACACACACATATACATACATA [CACACA_site2665] — within error, 10.3 ± 0.17
- TAAACAGACATACATACACACATACATACAGACATA [CACACA_site6997] — lower, 9.61 ± 0.37
- AACAGACATACATACACACATACATACAGACATACA [CACACA_site1942] — lower, 9.64 ± 0.45
- ATATATTTTGTTATGGTGCGTAAGAAATATATTCTT [GTGCAC_site9825] — lower, 8.73 ± 0.43
- CGAGCAAGACGGGGTGCACACAAACTAATATGCCGA [CACACA_site7936] — lower, 9.55 ± 0.5
- TCAAACGGTTAAATATGTACATATATATATATATAT [XGTACX_site2339] — lower, 9.695 ± 0.0071
- TTATAATATTCATAAGGTACAGTTTATATATGTTAT [XGTACX_site8442] — lower, 8.68 ± 0.4
- TCTTTGAATTTTTTAACACACACATGGGTGGATATA [CACACA_site8474] — lower, 9.04 ± 0.38
- ATATAATAGTATATATGTACATATATTTAAATACTA [XGTACX_site1135] — lower, 8.82 ± 0.4
- ATTCATACATGCACACGTACATATTTAAATATAAAA [XGTACX_site8388] — lower, 9.04 ± 0.36
- TTAGAAACATTGAAAGCATGCAATATTACTTTATAC [TGCATGCA_site522] — lower, 8.82 ± 0.28
- TTTTTTTCTTGTTTTAAATAATATACTGGAAAAAAA [CACACA_negctrl_site585] — lower, 7.88 ± 0.33
